# Data reported in PubChem BioAssay (EPA / NIEHS).
# Records with an inconclusive call do not appear. Activity calls are given as the source filed them. How the source made its calls: active means hit-call score of the fitted dose curve at least 0.9, where 1 is the maximum; inconclusive means response in the unintended direction; inactive means score below 0.9. Where a SMILES comes first, the peptide text is derived from it. [ ]: non-standard residue; d: D form. Orn = NCCC[C@H](N)C(=O)O
# Key:
# [1] = TOX21_p53_BLA_p2_viability: Viability Assessment in the Tox21 HCT-116 p53 Agonism Beta-lactamase Assay, Phase 2 (AID 2283591);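 further: compound exposure lasted 16 h at 37 °C; actives lower the ATP signal meaning cytotoxicity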
# Method in brief: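 HCT-116 p53-bla cells (4000/well) rested 5 h at 37C, then received compounds in DMSO (217-fold dilution) for 16 h at 37C, 5% CO2. After the CCF4 read, CellTiter-Glo was added; ATP luminescence was read after 30 min at room temperature.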
# [2] = biological target: Cellular tumor antigen p53 (Homo sapiens) (UniProt P04637); assay: TOX21_p53_BLA_p2_ratio: Tox21 HCT-116 p53 Agonism Beta-lactamase Assay, Ratio, Phase 2 (AID 2283592)
# Sequence of Cellular tumor antigen p53 (Homo sapiens) (P04637 whole entry, looked up): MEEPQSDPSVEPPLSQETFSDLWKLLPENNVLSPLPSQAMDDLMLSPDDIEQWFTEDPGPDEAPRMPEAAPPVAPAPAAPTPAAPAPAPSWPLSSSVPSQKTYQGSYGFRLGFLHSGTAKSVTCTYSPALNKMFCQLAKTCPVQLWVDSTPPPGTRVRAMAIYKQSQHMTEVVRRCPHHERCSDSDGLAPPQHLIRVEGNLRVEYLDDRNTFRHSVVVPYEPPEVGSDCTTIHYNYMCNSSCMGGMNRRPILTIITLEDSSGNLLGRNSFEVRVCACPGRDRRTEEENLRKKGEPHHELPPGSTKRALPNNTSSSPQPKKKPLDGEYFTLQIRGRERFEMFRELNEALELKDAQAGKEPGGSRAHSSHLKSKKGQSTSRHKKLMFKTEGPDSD
# Method in brief: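 Gain-of-signal p53 agonism was scored from the beta-lactamase FRET ratio (460/530 nm, 405 nm excitation) in HCT116 cells treated 16 h at 37C, 5% CO2, with DMSO serving as negative control and baseline.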
# [3] = TOX21_p53_BLA_p3_viability: Viability Assessment in the Tox21 HCT-116 p53 Agonism Beta-lactamase Assay, Phase 3 (AID 2283593);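 further: cells exposed to compound for 16 h before reading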
# Method in brief: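 HCT-116 cells (4000/well) rested 5 h at 37C, then got DMSO compounds by pin tool (217-fold dilution) for 16 h at 37C, 5% CO2. After the bla read, CellTiter-Glo was added and luminescence read at 30 min, room temperature.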
# [4] = biological target: Cellular tumor antigen p53 (Homo sapiens) (UniProt P04637); assay: TOX21_p53_BLA_p3_ratio: Tox21 HCT-116 p53 Agonism Beta-lactamase Assay, Ratio, Phase 3 (AID 2283596)
# Method in brief: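 HCT116 p53-bla cells (4000/well) given compound in DMSO (217-fold dilution) after 5 h, incubated 16 h at 37C. CCF4-AM substrate 2 h at room temperature; 460/530 nm emission ratio, gain fitted against DMSO.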
# [5] = TOX21_p53_BLA_p4_viability: Viability Assessment in the Tox21 HCT-116 p53 Agonism Beta-lactamase Assay, Phase 4 (AID 2283597);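 further: hits lower the luminescence signal meaning cytotoxicity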
# Method in brief: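 Following a 16 h exposure at 37C, the treated HCT116 wells were first read for the FRET ratio. They were then lysed with CellTiter-Glo, and ATP luminescence was recorded after 30 min at room temperature.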
# [6] = biological target: Cellular tumor antigen p53 (Homo sapiens) (UniProt P04637); assay: TOX21_p53_BLA_p5_ratio: Tox21 HCT-116 p53 Agonism Beta-lactamase Assay, Ratio, Phase 5 (AID 2283599)
# Method in brief: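 HCT-116 cells carrying a p53-inducible beta-lactamase reporter were seeded at 4000 cells/well and dosed after 5 h with compound in DMSO (217-fold dilution). After 16 h at 37C, CCF4-AM substrate was added for 2 h, and the 460/530 nm emission ratio was scored as gain-of-signal versus DMSO.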
# [7] = TOX21_p53_BLA_p5_viability: Viability Assessment in the Tox21 HCT-116 p53 Agonism Beta-lactamase Assay, Phase 5 (AID 2283600)
# Method in brief: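 After the 460/530 nm beta-lactamase measurement, the wells received an ATP-detection luciferase reagent; signal was read 30 min later at RT. Compound treatment lasted 16 h on cells pre-incubated 5 h post-seeding.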
# [8] = biological target: Cellular tumor antigen p53 (Homo sapiens) (UniProt P04637); assay: TOX21_p53_BLA_p4_ratio: Tox21 HCT-116 p53 Agonism Beta-lactamase Assay, Ratio, Phase 4 (AID 2283601)
# Method in brief: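 HCT116 cells carrying an inducible beta-lactamase reporter were plated at 4000 cells/well, rested 5 h, then exposed to compounds in DMSO (217-fold dilution) for 16 h at 37C. CCF4-AM substrate was loaded 2 h at room temperature; 460/530 nm emission ratio scored gain-of-signal versus DMSO.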
Structure (SMILES),outcome [1],outcome [2],outcome [3],outcome [4],outcome [5],outcome [6],outcome [7],outcome [8],AC50 [5],AC50 [6],AC50 [8],AC50 [1],AC50 [2],AC50 [3],AC50 [4],AC50 [7]
CCOC(=O)C=CC(=O)O,inactive,inactive,inactive,inactive,inactive,inactive,inactive,inactive,,,,,,,,
CO[C@H]1C[C@H](O[C@@H]2/C(C)=C/C[C@@H]3C[C@@H](C[C@]4(CC[C@H](C)[C@@H](C5CCCCC5)O4)O3)OC(=O)[C@@H]3C=C(C)/C(=N/O)[C@H]4OC/C(=C\C=C\[C@@H]2C)[C@]43O)O[C@@H](C)[C@@H]1O,inactive,inactive,inactive,inactive,,inactive,inactive,inactive,40.7 µM (active),,,,,,,
CN1C(=O)OC(C)(C)C1=O,inactive,inactive,inactive,inactive,inactive,inactive,inactive,inactive,,,,,,,,
CCCCCCCCCCCCCC[N+](C)(C)Cc1ccccc1,inactive,inactive,inactive,inactive,,,inactive,,27.9 µM (active),40.8 µM (active),43.7 µM (active),,,,,
COc1c(Br)cc(Br)c(C)c1Br,inactive,inactive,inactive,inactive,inactive,inactive,inactive,inactive,,,,,,,,
Cc1cc(O)c2c(c1)O[C@@]1(C)CC[C@H]3C(C)(C)CCCC34CO[C@@H]2[C@H]41 (stereo not given in full),,,,,,,,,29.6 µM (active),30.6 µM (active),43.4 µM (active),31 µM (active),44.2 µM (active),34.3 µM (active),43.7 µM (active),20.8 µM (active)
COc1ccccc1/C=C/C=O,inactive,inactive,inactive,inactive,inactive,inactive,inactive,inactive,,,,,,,,
CC(C)OC(=O)CCCCC(=O)OC(C)C,inactive,,inactive,inactive,inactive,,inactive,,,71.9 µM (active),69 µM (active),,60.5 µM (active),,,
C[n+]1cc2c3c(ccc2c2ccc4cc5c(cc4c21)OCO5)OCO3,,,,,,,,,3.64 µM (active),5.66 µM (active),9.14 µM (active),4.28 µM (active),4.96 µM (active),2.31 µM (active),2.32 µM (active),5.48 µM (active)
COc1cc2c(N3CCN(C(=O)Nc4ccc(OC(C)C)cc4)CC3)ncnc2cc1OCCCN1CCCCC1,inactive,,inactive,,inactive,,inactive,,,34.7 µM (active),25.2 µM (active),,35.5 µM (active),,36.9 µM (active),
Cc1cnc(C(=O)O)c[n+]1[O-],inactive,inactive,inactive,inactive,inactive,inactive,inactive,inactive,,,,,,,,
COCC1=C(C(=O)OC(C)OC(=O)OC(C)C)N2C(=O)[C@@H](NC(=O)/C(=N\OC)c3csc(N)n3)[C@H]2SC1 (stereo not given in full),inactive,inactive,inactive,inactive,inactive,inactive,inactive,inactive,,,,,,,,
CC(C)C[C@@H]1NC(=O)[C@H](CCCN)NC(=O)[C@H](C(C)C)NC(=O)[C@@H]2CCCN2C(=O)[C@@H](Cc2ccccc2)NC(=O)[C@H](CC(C)C)NC(=O)[C@H](CCCN)NC(=O)[C@H](C(C)C)NC(=O)[C@@H]2CCCN2C(=O)[C@@H](Cc2ccccc2)NC1=O (cyclo(V[Orn]L[dF]PV[Orn]L[dF]P)),,inactive,,inactive,,inactive,,,5.84 µM (active),,2.35 µM (active),8.09 µM (active),,5.88 µM (active),,4.51 µM (active)
O=C(O)C[C@H](NC(=O)OCc1ccccc1)C(=O)O,inactive,inactive,inactive,inactive,inactive,inactive,inactive,inactive,,,,,,,,
CC[C@H](C)COC(=O)/C=C/c1ccc(N=Cc2ccc(OC)cc2)cc1,,,inactive,inactive,,inactive,inactive,,46 µM (active),,84.4 µM (active),43.5 µM (active),87.2 µM (active),,,
O=C(NCC1CCCCN1)c1cc(OCC(F)(F)F)ccc1OCC(F)(F)F (stereo not given),inactive,inactive,inactive,inactive,inactive,inactive,inactive,inactive,,,,,,,,
C=C1CC[C@H](O)C/C1=C/C=C1\CCC[C@]2(C)[C@@H]([C@H](C)CCCC(C)(C)O)CC[C@@H]12,,,,,,,,,12.8 µM (active),23.2 µM (active),18.6 µM (active),12.8 µM (active),19.2 µM (active),13.7 µM (active),27.6 µM (active),13.1 µM (active)
Cn1c(O)c(N=NC(N)=S)c2ccccc21,inactive,inactive,inactive,inactive,inactive,inactive,inactive,inactive,,,,,,,,
CC(C)Oc1ccc2c(=O)c(-c3ccccc3)coc2c1,inactive,inactive,inactive,inactive,inactive,inactive,inactive,inactive,,,,,,,,
COc1cccc2c1C(=O)c1c(O)c3c(c(O)c1C2=O)C[C@@](O)(C(=O)CO)C[C@@H]3O[C@H]1C[C@H](N)[C@H](O[C@@H]2CCCCO2)[C@H](C)O1,,,,,,,inactive,,7.64 µM (active),7.29 µM (active),7.58 µM (active),7.4 µM (active),6.79 µM (active),7.5 µM (active),7.49 µM (active),
